“And” between values parts separate entries of the source, which are not always exact repeats. Equal values may be shown once. Compounds without any hit were thinned out: in the full panel of roughly 83,000, 20% have a hit.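 Negative percent growth values reflect cell death: -40 means 40% of the cells present at the start died, and -100 means all died.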 The source made the active and inactive calls. The calls were made as follows: active = growth percent below 10; inactive = the rest.
Columns and labels:
Assay in all cases: NCI-60 one-dose screen, 48 h (100 = growth as untreated, 0 = no growth, -100 = all killed)
Details in all cases: 10 µM unless noted
SK-MEL-2 melanoma = tested on: SK-MEL-2 melanoma
EKVX NSCLC = tested on: EKVX NSCLC
SN12C renal = tested on: SN12C renal
UO-31 renal = tested on: UO-31 renal
TK-10 renal = tested on: TK-10 renal
ACHN renal = tested on: ACHN renal
CAKI-1 renal = tested on: CAKI-1 renal
A498 renal = tested on: A498 renal
CCRF-CEM leukemia = tested on: CCRF-CEM leukemia
MOLT-4 leukemia = tested on: MOLT-4 leukemia
SR leukemia = tested on: SR leukemia
RPMI-8226 leukemia = tested on: RPMI-8226 leukemia
OVCAR-8 ovarian = tested on: OVCAR-8 ovarian
OVCAR-5 ovarian = tested on: OVCAR-5 ovarian
OVCAR-4 ovarian = tested on: OVCAR-4 ovarian
SK-OV-3 ovarian = tested on: SK-OV-3 ovarian
IGROV1 ovarian = tested on: IGROV1 ovarian
OVCAR-3 ovarian = tested on: OVCAR-3 ovarian
HS 578T breast = tested on: HS 578T breast
NCI/ADR-RES ovarian = tested on: NCI/ADR-RES ovarian

Measured: growth

COc1ccc(-c2csc(NC(=O)CN3CCN(CCO)CC3)n2)cc1NS(=O)(=O)c1cccc2c(N(C)C)cccc12
inactive: SK-MEL-2 melanoma 86.9% | EKVX NSCLC 80.9% | SN12C renal 89.1% | UO-31 renal 61.4% | TK-10 renal 109% | ACHN renal 87% | CAKI-1 renal 75.6% | A498 renal 102% | CCRF-CEM leukemia 54.8% | MOLT-4 leukemia 65.4% | RPMI-8226 leukemia 36% | OVCAR-8 ovarian 84.1% | OVCAR-5 ovarian 97% | OVCAR-4 ovarian 68.2% | SK-OV-3 ovarian 90.7% | IGROV1 ovarian 77.3% | OVCAR-3 ovarian 79.5% | HS 578T breast 65.7% | NCI/ADR-RES ovarian 93.3%
active: SR leukemia -6.12%

COc1ccc(-c2ccc(-c3ccc(C(=N)N)cn3)o2)cc1Cl
active: CCRF-CEM leukemia -4.6% | SR leukemia -28.3% | RPMI-8226 leukemia -35.5% | OVCAR-3 ovarian -13.2%
inactive: SK-MEL-2 melanoma 83.1% | EKVX NSCLC 70.4% | SN12C renal 44.5% | UO-31 renal 52.4% | TK-10 renal 94.4% | ACHN renal 17.3% | CAKI-1 renal 40.2% | A498 renal 80.5% | MOLT-4 leukemia 10.7% | OVCAR-8 ovarian 12.3% | OVCAR-5 ovarian 68.6% | OVCAR-4 ovarian 38.8% | SK-OV-3 ovarian 84.8% | IGROV1 ovarian 68.7% | HS 578T breast 59.1% | NCI/ADR-RES ovarian 82.8%

C=C1C(=O)O[C@H]2[C@H]1CC/C(COC(=O)NCc1ccc(Cn3c(=O)sn(CCCI)c3=O)cc1)=C\CC[C@@]1(C)O[C@@H]21
active: SN12C renal 2.19% | UO-31 renal -30.1% | TK-10 renal 0.113% | CCRF-CEM leukemia -9.69% | MOLT-4 leukemia 9.74% | SR leukemia 8.4% | RPMI-8226 leukemia -6.45% | IGROV1 ovarian -0.0888% | OVCAR-3 ovarian -33.4%
inactive: SK-MEL-2 melanoma 68.5% | EKVX NSCLC 91.7% | ACHN renal 16.2% | CAKI-1 renal 33.7% | A498 renal 105% | OVCAR-8 ovarian 37.7% | OVCAR-5 ovarian 71.1% | OVCAR-4 ovarian 17.7% | SK-OV-3 ovarian 101% | HS 578T breast 78.4% | NCI/ADR-RES ovarian 102%

Cn1cc(-c2nc3c(F)cc4[nH]ncc4c3c3c2CCCC3)c(C(F)F)n1
inactive: SK-MEL-2 melanoma 76.7% | EKVX NSCLC 54.5% | SN12C renal 66.7% | UO-31 renal 35.8% | TK-10 renal 52.3% | ACHN renal 44.3% | CAKI-1 renal 37% | A498 renal 33.1% | RPMI-8226 leukemia 27.7% | OVCAR-8 ovarian 73% | OVCAR-5 ovarian 71.2% | OVCAR-4 ovarian 100% | SK-OV-3 ovarian 37.2% | IGROV1 ovarian 51.8% | OVCAR-3 ovarian 84.4% | HS 578T breast 40.4% | NCI/ADR-RES ovarian 77.9%
active: CCRF-CEM leukemia 4.61% | MOLT-4 leukemia 7.32% | SR leukemia -16.9%

O=C(Nc1ccc(Cl)c(Cl)c1)Nc1ccc(Cl)c(Cl)c1
-54.9% (active) and 14.6% (inactive): NCI/ADR-RES ovarian
-96.9% (active) and 35.3% (inactive): TK-10 renal
-28.5% (active) and 20.8% (inactive): MOLT-4 leukemia
inactive: EKVX NSCLC 23.1%
-83.4% (active) and 14.8% (inactive): SN12C renal
-16.6% (active) and 28.9% (inactive): SR leukemia
-14% (active) and 21.4% (inactive): CCRF-CEM leukemia
-45% (active) and 48.8% (inactive): HS 578T breast
-85.3% (active) and 41.8% (inactive): OVCAR-5 ovarian
active: UO-31 renal -88.8% and -9.62% | ACHN renal -85.8% and 7.07% | CAKI-1 renal -90.8% and -2.12% | A498 renal -90.1% and -0.946% | OVCAR-4 ovarian -86.4% | IGROV1 ovarian -86.4% and 4.75% | OVCAR-3 ovarian -95.3% and 6.41%
-87% (active) and 29.5% (inactive): SK-OV-3 ovarian
-78.7% (active) and 23.2% (inactive): OVCAR-8 ovarian
-78.9% (active) and 45.5% (inactive): SK-MEL-2 melanoma
-36.5% (active) and 10.6% (inactive): RPMI-8226 leukemia

COc1c(O)c(O)cc2c3c(oc12)CC(c1ccc2c(c1)OCO2)CC3=O (stereo not given)
inactive: SK-MEL-2 melanoma 69.6% | EKVX NSCLC 65.2% | SN12C renal 82.2% | UO-31 renal 44.7% | TK-10 renal 101% | ACHN renal 29.7% | CAKI-1 renal 72% | A498 renal 97.9% | CCRF-CEM leukemia 56.7% | MOLT-4 leukemia 43.5% | SR leukemia 45.2% | RPMI-8226 leukemia 62.5% | OVCAR-8 ovarian 63% | OVCAR-5 ovarian 116% | OVCAR-4 ovarian 80.5% | SK-OV-3 ovarian 90.1% | IGROV1 ovarian 54.5% | OVCAR-3 ovarian 63.8% | HS 578T breast 93.8% | NCI/ADR-RES ovarian 67%

C=C[C@]1(C)C=C2CC[C@@H]3C(C)(C)C(=O)CC[C@@]3(C)[C@@H]2CC1
inactive: SK-MEL-2 melanoma 106% | EKVX NSCLC 101% | SN12C renal 99% | UO-31 renal 17.9% | TK-10 renal 98.7% | ACHN renal 106% | CAKI-1 renal 84% | A498 renal 90.6% | CCRF-CEM leukemia 101% | MOLT-4 leukemia 109% | SR leukemia 102% | RPMI-8226 leukemia 98.3% | OVCAR-8 ovarian 103% | OVCAR-5 ovarian 111% | OVCAR-4 ovarian 102% | SK-OV-3 ovarian 111% | IGROV1 ovarian 11.3% | OVCAR-3 ovarian 109% | HS 578T breast 104% | NCI/ADR-RES ovarian 110%
